IMPase cell inh: membrane-permeable compound that blocks inositol monophosphatase; P97697; CHO-M1 cells, IP1 accumulation, HTRF TR-FRET ratio; inhibition (IP1 accumulation), % at 46.1 µM; 120,000 tested, under 10 active; AID 901; active = well fitted curve in the direction sought with a large enough effect in the signal ratio, not every such curve was filed as active; inconclusive = small, poorly fitted or top-dose-only effect, or a change in a side signal; inactive = no such curve, though single readings can be large or run the other way; the % refers to the signal ratio;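 also: cells stimulated with carbachol in lithium chloride buffer; plate controls were DMSO basal wells for no effect and reference inhibitor wells for full effect; higher means more IMPase inhibition seen as more IP1 and lower FRET ratio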
Target sequence (P97697 whole entry, looked up): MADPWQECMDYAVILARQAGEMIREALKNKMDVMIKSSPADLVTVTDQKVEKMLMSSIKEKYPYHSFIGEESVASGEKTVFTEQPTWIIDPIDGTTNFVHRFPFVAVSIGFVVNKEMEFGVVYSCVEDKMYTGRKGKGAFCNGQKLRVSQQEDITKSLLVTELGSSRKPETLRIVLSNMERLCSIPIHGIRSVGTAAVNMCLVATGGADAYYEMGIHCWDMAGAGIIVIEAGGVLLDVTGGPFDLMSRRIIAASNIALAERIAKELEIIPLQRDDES
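Measured: the HTRF emission ratio (665/620 nm) plus the 620 nm donor channel, each fitted to the Hill equation to give AC50. Cells were CHO-M1 given compounds up to 46 uM and a 30 min carbachol stimulation at 37C.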
IMPase Li cell: cell-permeable IMPase inhibitors with lithium potentiation; CHO-M1 cells, IP1 TR-FRET (IP-One), carbachol + lithium; Potency, µM (highest dose often 59.4 µM), for the others: top-dose activity, negative = IMPase inhibition, actives largely listed as inhibitors; hit rate 0.35% among 210,000; active = well fitted curve in the direction sought with a large enough effect; inconclusive = small, poorly fitted or top-dose-only effect, or another doubt; inactive = no such curve, though single readings can be large; an effect the other way counts as inactive or inconclusive;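 also: IP1 builds up when IMPase is blocked and the TR-FRET signal falls; potency is read from the fitted curve at half-maximal effect; plate controls were basal vehicle for no effect and high inhibitor control for full effect; nearly all actives have a fitted effect of over 50% in size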
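CHO cells stably expressing M1 receptor (2000/well) were cultured 16–30 h, then exposed to compounds with a small lithium addition for 30 min at 37C. IP1 was measured by TR-FRET competition; AC50 from Hill fits.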
NPSR antag: neuropeptide S receptor (human) antagonism, cAMP | CHO-NPSR cells, cAMP TR-FRET, antagonist mode | Potency, µM (doses to about 38.3 µM), for the others: at the top dose activity change, negative = inhibition, usual class: inhibitors | hit rate 1% among 220,000; active = well fitted curve in the direction sought with a large enough effect; inconclusive = small, poorly fitted or top-dose-only effect, or another doubt; inactive = no such curve, though single readings can be large; an effect the other way counts as inactive or inconclusive; also: potency is read from the fitted curve at half-maximal effect; nearly all actives have a fitted effect of over 50% in size
HPGD block: inhibitors of human 15-hydroxyprostaglandin dehydrogenase (HPGD) | hit rate 4.3% among 150,000 | Potency, µM, for inactives: at the top dose activity change, negative = inhibition, hits mostly inhibitors | AID 894 | purified HPGD, NADH fluorescence kinetic, PGE2 substrate | P15428; also: potency is read from the fitted curve at half-maximal effect
Target sequence (P15428 whole entry, looked up): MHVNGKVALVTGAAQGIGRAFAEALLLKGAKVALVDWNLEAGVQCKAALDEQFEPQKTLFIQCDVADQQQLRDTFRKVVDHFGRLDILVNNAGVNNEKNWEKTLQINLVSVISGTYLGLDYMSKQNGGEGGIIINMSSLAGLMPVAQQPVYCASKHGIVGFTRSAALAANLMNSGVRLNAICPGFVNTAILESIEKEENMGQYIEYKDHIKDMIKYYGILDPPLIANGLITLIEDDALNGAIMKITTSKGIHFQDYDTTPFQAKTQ
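20 nM HPGD preincubated 15 min at room temperature with compound in 50 mM Tris-HCl pH 8, 0.01% Tween 20. Started with 1 mM NAD+ and 30 uM prostaglandin E2; NADH fluorescence (360/450 nm) read 5 times over 30-s intervals, last minus first.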
PNC assembly inh: blocks assembly of the perinucleolar compartment; PC3M PTB-GFP, PNC prevalence imaging, 16 h; active compounds read low; hit rate 3.1% among 140,000; activity change (PNC), negative = inhibition, % at 10 µM;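 active = readout at or below -70, meaning at least 70% loss of cells showing the perinucleolar compartment, a nuclear body marking cancer cells; inconclusive = readout between -30 and a set limit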;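 also: plate controls were DMSO wells for no effect and camptothecin positive control wells for full effect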
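PC3M cells stably expressing PTB-GFP, 750–1000 cells/well, treated 16 h at 37 °C with compound (23 nl of library stock), in duplicate. After paraformaldehyde fixation and Hoechst stain, imaged at 20x; PNC prevalence scored by image analysis.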
ALDH1A1 inh: ALDH1A1 (human) enzyme inhibition | hit rate 7.3% among 220,000 | Purified ALDH1A1, NADH fluorescence, propionaldehyde substrate | Potency, µM (doses to about 75.3 µM), inactives show at the top dose activity, negative = inhibition, hits mostly inhibitors | AID 1030;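 also: potency is read from the fitted curve at half-maximal effect; plate controls were no enzyme wells and a reference inhibitor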
Active calls of the source: *; u = inconclusive; x = no result given; [ ] = dose if it differs, or a comment. Most compounds without a hit are left out; they make up all but 11% or so of the library. Unless noted, calls follow the shape of the dose curve; as a rule, active = well fitted inhibition curve with a large enough effect (not every such curve was filed as active); inconclusive = small, poorly fitted or top-dose-only effect, or another doubt; inactive = no such curve, though single readings can be large or run the other way. Unless noted, % is scaled to controls: 0 for no effect and ±100 for the full control effect.

SMILES	IMPase cell inh	IMPase Li cell	NPSR antag	HPGD block	PNC assembly inh	ALDH1A1 inh
Clc1cccc(Cl)c1NC1=NCCN1	u	-6%	u	-11%	x	-8%
O=C(NN=C1C2CC3CC(C2)CC1C3)c1cccc(S(=O)(=O)N2CCOCC2)c1	x	0%	15%	0%	29	u
CN(C)/C=N/NC(=O)c1ccc(Cl)cc1	x	-6%	18%	x	x	12%
Nc1ccc(Oc2ccc3c(c2)C(=O)N(CC2CCCO2)C3=O)cc1 (stereo not drawn)	x	x	-4%	x	x	28µM*
Cc1cc(C)nc(/N=C(/NC(=O)Nc2cccc(Cl)c2)Nc2ccccc2)n1	-10	0%[38.3 µM]	8%[46.1 µM]	-6%	23	-4%
O=C(O)c1cccc(S(=O)(=O)N2CCCC2)c1	-5	9%[38.3 µM]	9%[46.1 µM]	-18%	16	1%
Cc1ccc2[nH]c3c(c2c1)CN(C(=O)CN1CCCc2ccccc21)CC3	13	27%[38.3 µM]	-6%[7.67 µM]	22µM*	42	2.8µM*
Cc1ccc(SCC(=O)N2c3ccccc3Sc3ccccc32)cc1	14	24%[38.3 µM]	u	-22%	13	3.5µM*
O=C(CC(Nc1ccc(F)cc1)C(=O)OCC(=O)c1cccs1)c1ccccc1 (stereo not drawn)	-5	-3%	-4%	-15%	7	11µM*
O=C(CSc1nc(-c2ccco2)cc(C(F)(F)F)n1)N1CCN(Cc2ccccc2)CC1	1	24%[38.3 µM]	-16%[46.1 µM]	u	31	16µM*
Cc1ccc(CC(NC(=O)c2ccccc2)C(=O)NCC(=O)O)cc1 (stereo not drawn)	1	15%[38.3 µM]	-5%[46.1 µM]	-9%	4	7%
O=C(Cc1ccc(Br)cc1)Nc1nc2ccccc2[nH]1	x	x	1%[7.67 µM]	x	x	x
COc1ccccc1NC(=O)CN1CCN(C(=O)c2ccco2)CC1	-2	-1%	-10%[46.1 µM]	1%	8	5%
COc1ccc(C(C)=O)cc1CSCCC(=O)O	5	-2%[38.3 µM]	-11%[46.1 µM]	28µM*	49	-5%
O=C(NC1CCCCC1NC(=O)c1ccco1)c1ccco1 (stereo not drawn)	9	7%	-1%[46.1 µM]	-9%	-85*	17%
O=C(CCC(=O)Nc1ccc(F)cc1)N/N=C/c1ccncc1	x	-1%	6%	x	x	3%
O=C(Nc1ccc(Cl)cc1)NC1CCCCC1Cc1ccco1 (stereo not drawn)	11	25%[38.3 µM]	-21%[46.1 µM]	-2%	-9	0%
Cc1ccc(-c2nc(N)n(S(=O)(=O)c3ccc(C)cc3)n2)cc1	x	0%	-18%	x	x	0%
CCCNC(=O)c1ccc2nc(-c3ccccc3)c(-c3ccccc3)nc2c1	0[1.84 µM]	31%[38.3 µM]	-20%[46.1 µM]	u	u	u
Clc1ccc(C2=NNC(=NCC3CCCO3)SC2)cc1 (stereo not drawn)	19	3%	6%	u	-24	8.9µM*
CCCCOc1ccc(C(O)(CC)CCN2CCOCC2)cc1 (stereo not drawn)	16	10%	-9%[46.1 µM]	-7%	u	7.9µM*
CCn1c(=O)cc(OCC(=O)Nc2ccc(OC)c(OC)c2)c2ccccc21	x	4%	11%	x	x	16µM*
O=C(Nc1ccc2c(c1)CCC2)c1ccccc1	-5	2%	6%[46.1 µM]	-15%	-9	1%
O=C(NCCOCCOCCNC(=O)c1ccccc1)c1ccccc1	x	-1%	11%	x	x	-11%
Clc1ccccc1Nc1nnc(-c2ccncc2)s1	x	-8%	-3%	u	9	-11%
Cc1ccc(Nc2nc(N)nc(CN3CCN(c4ccccc4)CC3)n2)cc1Cl	14	2%[38.3 µM]	-21%[46.1 µM]	-7%	6	-10%
COc1ccc(C2C3=C(CCCC3=O)Nc3nc(SCc4ccccc4)nn32)cc1OC (stereo not drawn)	2	-10%[38.3 µM]	-19%[46.1 µM]	-16%	-86*	2%
CN(C)c1cccc(C(=O)OCCNC(=O)c2cccc(S(=O)(=O)N3CCOCC3)c2)c1	x	x	-1%	x	x	x

From PubChem
